Source: PubChem BioAssay (several laboratories)
CSC inhib – cancer stem cell inhibition | cancer stem cell-like cells viability, luminescence | inhibition, % at 7.5 µM | actives 1.1% (n = 300,000); in the data active = inhibition above about 75%; inconclusive = no clear call, values can overlap the other calls; tested in HMLE shEcad cells
Mdm2 MdmX PPI – inhibitors of human Mdm2/MdmX interaction; O15151+Q00987; SaOS-2 split-luciferase Mdm2/MdmX complementation, luminescence; inhibition, % at 8 µM; actives 3% (n = 330,000); AID 485346;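 active = inhibition of at least 50% at 8 µM in the primary screen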
Target sequence (O15151 whole entry, looked up): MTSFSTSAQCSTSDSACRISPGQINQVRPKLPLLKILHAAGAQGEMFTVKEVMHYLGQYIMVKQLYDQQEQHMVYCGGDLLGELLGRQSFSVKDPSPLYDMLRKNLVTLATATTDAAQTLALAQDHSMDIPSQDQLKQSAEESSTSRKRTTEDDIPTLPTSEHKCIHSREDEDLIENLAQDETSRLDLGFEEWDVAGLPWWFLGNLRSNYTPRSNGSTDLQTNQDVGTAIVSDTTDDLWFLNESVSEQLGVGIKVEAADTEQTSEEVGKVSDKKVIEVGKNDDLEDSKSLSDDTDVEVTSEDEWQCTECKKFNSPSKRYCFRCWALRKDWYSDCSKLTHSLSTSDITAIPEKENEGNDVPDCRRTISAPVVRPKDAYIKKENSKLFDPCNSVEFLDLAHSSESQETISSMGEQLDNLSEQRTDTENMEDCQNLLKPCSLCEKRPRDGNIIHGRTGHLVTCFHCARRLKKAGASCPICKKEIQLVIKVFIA
Target sequence (Q00987 whole entry, looked up): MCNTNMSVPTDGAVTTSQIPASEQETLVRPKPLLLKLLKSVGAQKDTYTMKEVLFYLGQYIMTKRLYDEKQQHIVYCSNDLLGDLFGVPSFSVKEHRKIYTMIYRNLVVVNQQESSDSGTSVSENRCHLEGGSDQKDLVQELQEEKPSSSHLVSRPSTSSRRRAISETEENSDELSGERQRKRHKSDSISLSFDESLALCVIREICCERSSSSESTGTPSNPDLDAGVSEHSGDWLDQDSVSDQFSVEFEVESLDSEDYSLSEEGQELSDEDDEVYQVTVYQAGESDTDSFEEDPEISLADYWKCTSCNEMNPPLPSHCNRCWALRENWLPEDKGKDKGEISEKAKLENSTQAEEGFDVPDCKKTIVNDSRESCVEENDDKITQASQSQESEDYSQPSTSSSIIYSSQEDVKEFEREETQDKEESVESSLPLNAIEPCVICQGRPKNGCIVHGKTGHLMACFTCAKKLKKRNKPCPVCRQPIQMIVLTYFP
Calb FLC – affects C. albicans growth with fluconazole | C. albicans CaCi-2 (fluconazole-resistant clinical isolate) + fluconazole, Alamar Blue growth, 48 h | growth inhibition, % (test concentration not listed) | actives 0.57% (n = 300,000);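 active = growth inhibition above about 58% in most replicates, limit read from the data, passing the limit was not always enough; inconclusive = exactly half the replicates above a set limit; inactive = most replicates below a set limit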;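 also: all wells also contain fluconazole at 8 µg/ml as a sub-toxic cotreatment; 0% = median of DMSO wells and 100% = median of geldanamycin control wells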
MPTP block – permeability transition pore inhibition; AID 602449; actives 1.4% (n = 360,000); isolated mouse mitochondria, Ca2+ swelling absorbance, 30 min; inhibition, % at 10 µM;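 active = inhibition of 50% or more, scaled per plate between neutral and stimulator controls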;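 also: 0% = DMSO wells given calcium and 100% = 1 mM EGTA wells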
Beta apoptosis – blocks beta cell apoptosis; INS-1E cytokine-induced death, ATP luminescence, 48 h; percent of positive-control rescue, neutral wells zero; protection from apoptosis, % (concentration not given with the values); actives 0.8% (n = 300,000); AID 435005;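 active = Every replicate reaches about 75%, or at least half do and their mean reaches it too, limit read from the data; inconclusive = At least half of replicates reach the limit but their mean does not; inactive = Under half of replicates reach the limit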;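 also: 0% = cytokine-treated negative control wells and 100% = positive control rescue; higher means more ATP so stronger rescue from cytokine killing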
Mdm2-MdmX conf – confirmation of human Mdm2/MdmX interaction inhibitors; inhibition, % at 8 µM; Mdm2-MdmX binding, luminescent assay; shares compounds with Mdm2 MdmX PPI; actives 55% (n = 10,000); in the data active = inhibition above about 40%
Full FLuc ctr – inhibits full-length luciferase, flagging false Mdm2/MdmX hits. shares compounds with Mdm2 MdmX PPI. SaOS-2 full-length luciferase counterscreen, luminescence. inhibition, % at 8 µM. actives 77% (n = 6,200);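 active = mean inhibition at 8 µM reaching about 37%, which flags the compound as non-specific, limit read from the data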;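 also: p53-null SaOS-2 cells with luciferase driven by a doxycycline-inducible promoter; compound on cells about two nights before reading with doxycycline added after day one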
Active calls of the source: *; ? = inconclusive; / = no result shown; + = active, no number; ! = not confirmed by another sample. Sampled rows, rich in hits. Any-hit rate of the full collection: about 4.8%.

SMILES	CSC inhib	Mdm2 MdmX PPI	Calb FLC	MPTP block	Beta apoptosis	Mdm2-MdmX conf	Full FLuc ctr
Cc1ccc(Nc2nc(N/N=C\c3ccc4c(c3)OCO4)nc(N3CCOCC3)n2)cc1	53.8	64.8*	51.5	-0.7	2.2	57.0*	78.1*
COc1cc(C(=O)Nc2nc(C)c(Cc3ccc4c(c3)OCO4)s2)cc(OC)c1OC	56.3	79.2*	5.7	-2.1	43.3	67.4*	75.8*
COc1ccc(-c2cc(=O)oc3cc(O)ccc23)cc1	8.9	62.8*	6.6	0.4	-10.6	46.0*	40.4*
CC(C)(C)C1C/C(=C/c2ccccn2)C(=O)/C(=C/c2ccccn2)C1 (stereo not drawn)	66.6	99.5*	0.6	0.5	109.0*	99.9*	51.2*
O=c1c2ccccc2cnn1CCOc1ccccc1	19.8	59.7*	-17.6	-0.3	6.1	69.0*	65.5*
O=C(CSc1n[nH]c(-c2ccccc2F)n1)NCC(=O)Nc1ccc(F)c(F)c1F	-2.4	-6.7	-0.5	-3.7	-0.2	/	/
COc1ccccc1N1CCN(Cc2c[nH]c3ccccc23)CC1	4.6	10.5	-5.7	3.5	/	/	/
Cc1ccc(C(=O)CN2/C(=C(\O)c3ccccc3)C(=O)c3ccccc3S2(=O)=O)c(C)c1	17.0	6.9	16.3	-3.8	3.7	/	/
O=C(Nc1ccccc1C(F)(F)F)c1cc(-c2cccc(O)c2)on1	13.9	-11.0	-1.2	8.2	-1.9	/	/
N#CCC(=O)N/N=C/c1cn(Cc2cccc3ccccc23)c2ccccc12	57.5	65.8*	5.8	7.3	31.0	63.5*	54.6*
Cc1cccc(C(=O)Nc2ccccc2SCC2CSc3nc4ccccc4c(=O)n32)c1 (stereo not drawn)	13.7	62.9*	1.4	2.6	/	44.0*	107.1*
O=C(Nc1ccc([N+](=O)[O-])cc1)c1cccc([N+](=O)[O-])c1	/	/	/	4.1	/	/	/
O=C(c1ccc(S(=O)(=O)Cc2ccccc2Cl)c([N+](=O)[O-])c1)N1CCOCC1	10.5	51.1*	4.6	1.0	-44.2	42.0*	49.0*
CCC1C(=O)N=C(SCC(=O)Nc2cccc3ccccc23)NC1=O (stereo not drawn)	-17.0	-6.6	-1.5	-2.5	/	/	/
O=C(Nc1ccc(F)cc1)Oc1ccccc1N1CCOCC1	-6.7	-11.4	1.8	7.3	-2.4	/	/
CC1CCN(C(=O)c2ncn(Cc3ccccc3)c2C(=O)N2CCC(C)CC2)CC1	-11.6	6.3	/	-0.6	2.3	/	/
Cc1ccc(Cn2cc(CN3CC(N4CCCC4)CS3(=O)=O)nn2)cc1 (stereo not drawn)	/	/	/	-0.5	/	/	/
CCOc1ccccc1C1CC(=O)Nc2cc(OC)c(OC)c(OC)c21 (stereo not drawn)	8.2	43.9	-13.4	0.4	2.4	/	/
CSc1ccc(C(O)c2ncc(-c3cccc(F)c3)[nH]2)cc1 (stereo not drawn)	/	/	/	2.6	/	/	/
CC1(C(=O)NCc2ccccc2)CN(S(C)(=O)=O)CC(=O)N1Cc1cccc(C(F)(F)F)c1 (stereo not drawn)	/	/	/	-0.7	/	/	/
CCOC(=O)C1(C)CCCN1C(=O)c1cccs1 (stereo not drawn)	/	/	/	-0.8	/	/	/
CCOC(=O)/C=c1\s/c(=C\c2ccc3cc(OC)ccc3c2)c(=O)n1CC(=O)NCc1ccc2c(c1)OCO2	9.3	79.4*	10.5	1.8	-1.4	13.8	/
Cc1nc2ccccn2c1C(=O)/C=C/c1cccc([N+](=O)[O-])c1	88.2*	98.7*	21.0	1.9	102.4*	97.5*	27.6
Cc1ccccc1NC(=O)c1ccc(NC(=O)C2CC(=O)OC23CCCCC3)cc1 (stereo not drawn)	/	/	-11.8	-0.9	/	/	/
Cc1ccc(C(C(=O)NCc2ccco2)N(C(=O)CNC(=O)c2cccs2)c2c(C)cc(C)cc2C)cc1 (stereo not drawn)	31.7	87.0*	2.2	-0.4	-5.9	52.9*	43.2*
SMILES	CSC inhib	Mdm2 MdmX PPI	Calb FLC	MPTP block	Beta apoptosis	Mdm2-MdmX conf	Full FLuc ctr
COc1ccc(-c2cc(=O)oc3c(C)c(O)ccc23)cc1	18.8	64.6*	-2.2	-0.1	-7.9	80.7*	53.1*
COc1cc2nc(N(CCCN(C)C)C(=O)c3ccc(S(=O)(=O)N(C)C4CCCCC4)cc3)sc2cc1OC	0.1	17.5	3.3	2.8	/	/	/
O=C1Nc2ccccc2-c2nnnn2C1N1CCC(Cc2ccccc2)CC1 (stereo not drawn)	/	/	/	0.9	/	/	/
N=c1c(C(=O)NC2CCCCC2)cc2c(=O)n3ccccc3nc2n1CCc1ccccc1	-4.3	93.9*	12.3	-0.5	9.0	96.6*	17.4
O=C(CCCN1C(=O)/C(=C/c2cccc(Br)c2)SC1=S)Nc1cccnc1	-15.6	78.3*	50.5	-1.0	-8.6	78.4*	62.8*
O=C(CNC(=O)c1ccc(-c2ccccc2)cc1)Nc1cccc(CO)c1	-2.0	21.0	/	0.0	-5.4	/	/
CC1CCCCC1NC(=O)COc1ncnc2sccc12 (stereo not drawn)	/	/	/	1.2	/	/	/
CCCCCc1cc(=O)oc2c(C(CCN3CCCCC3)c3ccc4c(c3)OCO4)c(OC)cc(OC)c12 (stereo not drawn)	?	93.1*	32.4	0.8	98.4*	49.1*	65.1*
O=C(CN1C(=O)c2ccccc2S1(=O)=O)c1ccccc1Cl	14.9	58.3*	11.7	-0.1	/	55.2*	82.0*
O=C(CN1C(=O)c2cccc3cccc(c23)C1=O)N1CCN(c2ccccn2)CC1	-7.3	50.5*	1.9	0.3	-0.7	-4.7	/
COc1c2c(cc3oc(=O)c4c5ccc(O)cc5oc4c13)OC(C)(C)CC2	-10.3	81.4*	-6.8	2.1	6.5	62.6*	+
CC(C)COc1ccc(C(=O)Nc2sc3c(c2C(=O)O)CC(C)(C)OC3)cc1	/	50.8*	8.8	0.1	-6.3	47.2*	81.9*
COc1ccc(-n2cnc3cc(NS(=O)(=O)c4ccc(C)cc4)ccc32)cc1	3.5	14.4	/	8.9	-0.5	/	/
O=[N+]([O-])c1cccc(N/N=C/c2cccc3ccccc23)c1	43.2	-14.2	-31.6	31.9	3.1	/	/
CN1CCN(Cc2cc(Cl)c3cccnc3c2OC(=O)c2cccs2)CC1	17.0	29.5	2.4	-4.3	50.5	/	/
COCCN(Cc1cccs1)S(=O)(=O)c1ccc(-c2ccc(=O)[nH]n2)s1	-3.2	15.7	-1.9	-1.1	10.4	/	/
COc1ccccc1/C=C1/SC(=S)N(CCC(=O)Nc2cccnc2)C1=O	14.6	29.1	2.6	-1.7	-4.6	/	/
C=CC[C@@H](CC(=O)N[C@@H](CO)Cc1ccccc1)C(=O)NC[C@@H](OC(=O)[C@@H](CC=C)Cc1ccc(F)cc1)c1ccccc1	-10.8	52.3*	/	0.3	10.0	9.9	/
O=C(CC[C@H]1O[C@@H](n2cnc3c(NC(=O)c4ccccc4)ncnc32)[C@H](O)[C@@H]1O)NCC1CCCCC1	/	/	/	0.6	/	/	/
O=C(C(=O)N1CCN(c2ccccc2)CC1)c1ccco1	/	/	/	0.0	/	/	/
Cc1ccnc(N(C(=O)Nc2ccccc2)C2=NCC(C)(C)S2)c1	7.1	-58.4	-1.6	-1.5	-3.9	/	/
Cc1ccccc1OCc1n(CC(=O)OC2CC(C)CCC2C(C)C)c2ccccc2[n+]1C (stereo not drawn)	10.2	65.4*	98.7*!	7.6	114.4*	99.3*	59.7*
